Our source for the composite z-score, composite Z-score and z-score values is PubChem BioAssay.

The target of one test is Albumin (Bos taurus) (UniProt P02769). Briefly: bovine serum albumin binders on microarray, profiling panel, artefact control for SMM control protein annotation, biochemical, small-molecule microarray, Alexa647 label, 635/667 nm fluorescence (AID 1118).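 Further: score merges 667 nm emission intensity and signal-to-noise per printed compound spot.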 The note with it: BSA-A647 binding, fluorescence 635 nm, higher = more signal.
A short description of test [1]: small-molecule microarray binders of probe aXIP, primary screen, biochemical, NeuroSMM set, 635/667 nm fluorescence (AID 1119).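 Further: probe is the protein aXip251-270 applied at 1 µg/mL to compound-printed slides; binding of probe to printed compounds measured as 667 nm fluorescence plus signal to noise.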 As to conditions: higher = more signal, called active from +8 up or from −8 down.
The nature of test [2]: small-molecule binders of probe aNOTCH3, primary screen, biochemical, small-molecule microarray, 635/667 nm fluorescence (AID 1120).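 Further: probe is a biotin-tagged antibody raised against NOTCH3 rather than NOTCH3 protein; score merges spot fluorescence near 667 nm with spot signal to noise.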 As to conditions: higher = more signal.
Test [3] can be described thus: small-molecule binders of probe aNOTCH2, primary screen, biochemical, small-molecule microarray, 635/667 nm fluorescence (AID 1121).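 Further: score merges feature fluorescence read at 667 nm with its signal to noise.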 The note with it: higher = more signal.
The target in test [4] is Carbonic anhydrase 2 (Homo sapiens) (UniProt P00918). Kind of test: CAII small-molecule binders, profiling panel, biochemical, small-molecule microarray, Alexa647-labelled CAII (AID 1122). As to conditions: CAII-A647 binding fluorescence, higher = more signal.
A short description of test [5]: COS7 lysate on small-molecule microarray, probe aHis, 635 nm (AID 1123).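 Further: z-score combines 667nm fluorescence intensity with signal-to-noise per printed compound spot.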 As to conditions: COS7 cell lysate, fluorescence, higher = more signal.
The nature of test [6]: compound binding in COS7 lysate, probe aLAP1, primary screen, cell lysate, small-molecule microarray (AID 1124).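 Further: lysate comes from COS7 cells expressing LAP1 and is applied at 0.3 µg/mL; score merges spot fluorescence near 667 nm with signal-to-noise over triplicate slides.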 The note with it: probe aLAP1, fluorescence, higher = more signal.
For another test, the system named is Sam68 (KHDRBS1). Kind of test: Sam68 small-molecule binders, primary screen, biochemical, small-molecule microarray, 635 nm fluorescence (AID 1125).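 Further: score merges 667 nm channel intensity with signal to noise over triplicate slides.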 As to conditions: small-molecule microarray binding, higher = more signal.
In test [7] the test system is Chordin-like protein 2 (CHRDL2). Kind of test: CHRDL2 small-molecule binders, primary screen, biochemical, small-molecule microarray, 635 nm fluorescence (AID 1126).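 Further: printed compound slides probed with Chrdl2 protein at 4 µg/mL for 1 h at 4 C; score merges 667 nm emission intensity with signal to noise over three replicate slides.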 The note with it: small-molecule microarray binding, fluorescence 635 nm; higher = more signal.
The target in test [8] is Concanavalin-A (Canavalia ensiformis) (UniProt P02866). Kind of test: ConA small-molecule binders, primary screen, artefact control for SMM control protein annotation, biochemical, small-molecule microarray, Alexa647 label, 635 nm (AID 1127).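 Further: z combines 667 nm emission intensity with signal-to-noise across three replicate slides.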 As to conditions: ConA-A647 binding fluorescence, higher = more signal.
Test [9] is described as follows: anti-His antibody binders, primary screen, artefact control for SMM control protein annotation, biochemical, small-molecule microarray, 635 nm fluorescence (AID 1128).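 Further: score merges feature fluorescence with signal-to-noise for each printed compound spot.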 As to conditions: anti-His Alexa647 antibody binding, higher = more signal.
Test [10] concerns Human papillomavirus type 1a E7 protein (residues 1-88). Kind of test: HPV1a E7 small-molecule binders, primary screen, biochemical, small-molecule microarray, residues 1-88, 635 nm (AID 1129). The note with it: small-molecule microarray binding, fluorescence 635 nm; higher = more signal.
Test [11] has as its target Focal adhesion kinase 1 (Homo sapiens) (UniProt Q05397). Kind of test: small-molecule microarray binders of FAK, primary screen, biochemical, 635/667 nm fluorescence, BSA, DTT (AID 1130).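 Further: composite of spot emission at 667 nm and signal to noise over triplicate slides.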 The note with it: PTK2 binding, 635 nm fluorescence, higher = more signal.
The subject of test [12] is Fibrinogen (Alexa647-labelled). Kind of test: fibrinogen binders on compound microarrays, profiling panel, artefact control for SMM control-protein annotation, biochemical, small-molecule microarray, 635/667 nm fluorescence (AID 1131).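 Further: z-score merges 667 nm fluorescence with per-spot signal-to-noise over triplicate slides.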 As to conditions: fibrinogen-A647 binding fluorescence, higher = more signal.
In test [13] the target is Follistatin (Homo sapiens) (UniProt P19883). Briefly: follistatin binders on small-molecule microarrays, primary screen, biochemical, small-molecule microarray, 635/667 nm fluorescence (AID 1132). The note with it: FST binding, 635 nm fluorescence, higher = more signal.
Test [14] addresses Fibroblast growth factor 2 (Homo sapiens) (UniProt P09038). Kind of test: FGF2 binders on small-molecule microarrays, primary screen, biochemical, small-molecule microarray, 635/667 nm fluorescence (AID 1133). As to conditions: small-molecule microarray binding, FGF2, fluorescence 635/667; higher = more signal.
Test [15] in a line: mitochondrial membrane potential change in A549 cells, profiling panel, cell-based, JC-1 fluorescence, basal, 24 h, 100 nL (AID 1138).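 Further: A549 lung adenocarcinoma cells under basal conditions with no added stimulus; test concentration not given here.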 As to conditions: higher = more signal.
Another test deals with Lefty1. Briefly: Lefty1 binders on small-molecule microarrays, primary screen, biochemical, small-molecule microarray, 635/667 nm fluorescence (AID 1139). As to conditions: small-molecule microarray binding, fluorescence 635/667; higher = more signal.
The test system of test [16] is wheat germ agglutinin (Triticum aestivum), Alexa647-labelled. Kind of test: wheat germ agglutinin binders on compound microarrays, profiling panel, artefact control for SMM control-protein annotation, biochemical, small-molecule microarray, 635/667 nm fluorescence (AID 1140).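 Further: score merges 667 nm feature emission with signal to noise over triplicate slides.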 The note with it: WGA-A647 binding, 635 nm fluorescence, higher = more signal.
Test [17] has as its target Luciferin 4-monooxygenase (Photinus pyralis) (UniProt P08659). Kind of test: firefly luciferase enzyme inhibitors, primary screen, biochemical, luminescence, purified enzyme, 2006 set (AID 1141).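 Further: cell-free assay with purified firefly luciferase at 100 ng per well in PBS; test concentration not given here.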 As to conditions: SteadyGlo luminescence, 30 min, higher = more signal, called active from +8 up or from −8 down.

The source made the active and inactive calls.

Chain of Albumin (Bos taurus) (P02769 whole entry, looked up): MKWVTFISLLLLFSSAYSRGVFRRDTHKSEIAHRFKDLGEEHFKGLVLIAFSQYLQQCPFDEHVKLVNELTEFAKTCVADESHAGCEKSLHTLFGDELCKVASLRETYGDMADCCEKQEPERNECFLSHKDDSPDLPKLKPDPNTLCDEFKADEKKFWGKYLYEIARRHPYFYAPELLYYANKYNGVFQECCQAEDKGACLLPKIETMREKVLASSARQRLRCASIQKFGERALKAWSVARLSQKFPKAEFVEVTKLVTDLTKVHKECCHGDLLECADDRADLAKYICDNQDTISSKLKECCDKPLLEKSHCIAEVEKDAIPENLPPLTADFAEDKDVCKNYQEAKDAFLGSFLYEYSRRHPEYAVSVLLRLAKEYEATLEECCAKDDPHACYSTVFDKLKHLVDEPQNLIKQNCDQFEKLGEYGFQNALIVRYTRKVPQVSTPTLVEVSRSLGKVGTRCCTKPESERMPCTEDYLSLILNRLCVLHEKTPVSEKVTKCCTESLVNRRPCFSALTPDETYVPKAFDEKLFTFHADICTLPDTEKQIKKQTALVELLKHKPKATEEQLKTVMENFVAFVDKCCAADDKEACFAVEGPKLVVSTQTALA
Chain of Concanavalin-A (Canavalia ensiformis) (P02866 whole entry, looked up): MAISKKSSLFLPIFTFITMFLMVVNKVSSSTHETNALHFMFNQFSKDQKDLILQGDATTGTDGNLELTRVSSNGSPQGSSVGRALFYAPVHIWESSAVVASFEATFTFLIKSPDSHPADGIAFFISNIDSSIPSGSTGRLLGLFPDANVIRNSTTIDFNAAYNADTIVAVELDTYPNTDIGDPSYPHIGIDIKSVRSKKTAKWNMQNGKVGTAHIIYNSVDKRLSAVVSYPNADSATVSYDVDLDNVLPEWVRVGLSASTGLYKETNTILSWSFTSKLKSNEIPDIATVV
Chain of Focal adhesion kinase 1 (Homo sapiens) (Q05397 whole entry, looked up): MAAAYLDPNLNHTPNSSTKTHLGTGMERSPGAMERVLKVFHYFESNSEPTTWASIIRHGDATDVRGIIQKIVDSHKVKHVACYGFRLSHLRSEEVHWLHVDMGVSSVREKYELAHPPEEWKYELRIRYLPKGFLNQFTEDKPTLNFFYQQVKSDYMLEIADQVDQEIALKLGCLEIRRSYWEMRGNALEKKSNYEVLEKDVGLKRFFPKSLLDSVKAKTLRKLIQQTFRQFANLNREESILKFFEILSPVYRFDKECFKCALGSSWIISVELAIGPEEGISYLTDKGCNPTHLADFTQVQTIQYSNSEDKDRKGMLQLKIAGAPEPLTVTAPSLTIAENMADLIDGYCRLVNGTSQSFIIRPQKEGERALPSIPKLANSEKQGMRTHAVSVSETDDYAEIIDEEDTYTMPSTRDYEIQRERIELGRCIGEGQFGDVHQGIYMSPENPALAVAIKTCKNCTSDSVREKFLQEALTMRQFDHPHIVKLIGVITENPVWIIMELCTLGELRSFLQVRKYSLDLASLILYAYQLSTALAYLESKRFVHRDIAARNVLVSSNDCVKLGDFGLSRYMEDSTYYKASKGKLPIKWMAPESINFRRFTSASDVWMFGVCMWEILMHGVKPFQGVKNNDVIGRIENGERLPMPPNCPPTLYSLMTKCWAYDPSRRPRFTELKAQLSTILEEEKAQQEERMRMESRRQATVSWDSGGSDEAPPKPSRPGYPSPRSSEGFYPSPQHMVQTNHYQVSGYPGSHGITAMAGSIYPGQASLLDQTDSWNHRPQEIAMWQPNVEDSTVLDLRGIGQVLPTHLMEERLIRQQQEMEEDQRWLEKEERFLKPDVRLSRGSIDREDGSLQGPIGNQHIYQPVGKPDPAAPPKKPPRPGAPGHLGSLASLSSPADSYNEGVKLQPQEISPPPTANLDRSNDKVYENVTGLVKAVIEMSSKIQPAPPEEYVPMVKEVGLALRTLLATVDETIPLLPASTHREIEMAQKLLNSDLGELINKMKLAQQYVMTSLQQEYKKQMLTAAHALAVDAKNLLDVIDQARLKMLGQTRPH
Chain of Fibroblast growth factor 2 (Homo sapiens) (P09038 whole entry, looked up): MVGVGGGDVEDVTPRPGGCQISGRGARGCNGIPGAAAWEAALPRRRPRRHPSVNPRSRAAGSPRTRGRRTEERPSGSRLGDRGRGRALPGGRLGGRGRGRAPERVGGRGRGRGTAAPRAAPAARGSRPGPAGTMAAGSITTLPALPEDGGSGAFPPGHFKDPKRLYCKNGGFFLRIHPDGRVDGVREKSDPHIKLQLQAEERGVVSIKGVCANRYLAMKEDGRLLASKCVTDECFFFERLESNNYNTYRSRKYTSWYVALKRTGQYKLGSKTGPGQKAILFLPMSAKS
Chain of Follistatin (Homo sapiens) (P19883 whole entry, looked up): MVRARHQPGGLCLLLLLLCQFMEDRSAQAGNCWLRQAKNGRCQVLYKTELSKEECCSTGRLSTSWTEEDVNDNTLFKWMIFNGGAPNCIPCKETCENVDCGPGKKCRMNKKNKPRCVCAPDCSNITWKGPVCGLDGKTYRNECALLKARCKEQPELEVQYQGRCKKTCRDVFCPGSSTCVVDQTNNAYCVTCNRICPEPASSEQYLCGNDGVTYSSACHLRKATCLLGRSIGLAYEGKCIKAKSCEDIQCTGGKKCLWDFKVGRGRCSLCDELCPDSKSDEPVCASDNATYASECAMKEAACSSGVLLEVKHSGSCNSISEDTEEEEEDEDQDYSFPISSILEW
Chain of Luciferin 4-monooxygenase (Photinus pyralis) (P08659 whole entry, looked up): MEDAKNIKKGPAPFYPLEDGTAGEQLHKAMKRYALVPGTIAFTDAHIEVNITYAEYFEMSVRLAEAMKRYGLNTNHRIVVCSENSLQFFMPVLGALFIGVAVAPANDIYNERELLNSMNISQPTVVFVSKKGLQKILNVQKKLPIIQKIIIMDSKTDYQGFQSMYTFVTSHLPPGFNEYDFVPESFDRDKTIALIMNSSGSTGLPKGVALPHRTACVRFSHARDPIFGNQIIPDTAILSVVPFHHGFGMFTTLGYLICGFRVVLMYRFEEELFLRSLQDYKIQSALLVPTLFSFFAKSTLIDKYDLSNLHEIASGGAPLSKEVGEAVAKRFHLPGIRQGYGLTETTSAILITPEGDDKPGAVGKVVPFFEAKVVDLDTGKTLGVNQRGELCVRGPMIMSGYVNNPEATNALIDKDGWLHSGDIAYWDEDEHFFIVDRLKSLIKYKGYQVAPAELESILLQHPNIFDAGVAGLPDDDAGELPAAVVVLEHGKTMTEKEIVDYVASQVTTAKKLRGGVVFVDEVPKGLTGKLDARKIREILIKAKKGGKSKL

On to `COCCOC(=O)N1C(=O)[C@@]2(c3cc(C#CCCO)ccc31)[C@H](C(N)=O)[C@H]1C(=O)O[C@H](c3ccccc3)[C@H](c3ccccc3)N1[C@@H]2c1ccc(O)cc1`, for which the composite z-score was 0.205 with Albumin (Bos taurus); -0.159 in test [2]; -0.118 in test [3]; 0.463 in test [4]; 0.387 in [5]; 0.505 in test [6]. Further, the composite z-score in the test on Sam68 (KHDRBS1) is 0.0991; in test [7], -0.464; in [8] it was -0.332; in test [9], -0.0637; in test [10] it was -0.469; in [11] it was -0.167. For the same compound, the composite z-score is 0.141 in test [12]; -0.15 in [13]; 0.0091 in test [14]; -0.431 with Lefty1; 0.115 in test [16]. For the same compound, the composite Z-score in test [1] was -0.516 (inactive). The z-score in [15] is 0.0757; in test [17] it was -0.381 (inactive).
Turning to `COCCOC(=O)N1C(=O)[C@@]2(c3cc(C#CCNC(N)=O)ccc31)[C@H](C(=O)N1CCN(c3ncccn3)CC1)[C@H]1C(=O)O[C@H](c3ccccc3)[C@H](c3ccccc3)N1[C@@H]2c1ccc(OCCO)cc1`, the composite z-score with Albumin (Bos taurus) is 0.521; in test [2], 0.185; in test [3], -0.108; in test [4] it was 0.193; in [5], 1.48; in test [6], 0.437. Moreover, the composite z-score was 1.29 in the test on Sam68 (KHDRBS1); 0.0879 in [7]; 1 in test [8]; 0.549 in test [9]; 1.12 in test [10]; -0.171 in [11]. In addition, the composite z-score worked out at 0.931 in [12]; 1.12 in [13]; 0.674 in test [14]; 0.465 with Lefty1; 0.723 in test [16]. Besides, the composite Z-score in [1] is 0.242 (inactive). Further, the z-score is -1.25 in test [15] and -1.47 (inactive) in test [17].
Regarding `COC(=O)[C@@]1(Cc2ccc(F)cc2)[C@H]2c3cc(C(=O)N(C)C)n(Cc4cc(F)c(F)c(F)c4)c3C[C@H]2CN1C(=O)c1ccccc1`, the composite z-score with Albumin (Bos taurus) was found to be 0.935; in test [2], 0.672; in [3] it was 0.214; in [4] it was 0.613; in [5], 2.37; in test [6], 0.351. Moreover, the composite z-score is 1.13 in the test on Sam68 (KHDRBS1); -0.0618 in test [7]; 1.13 in test [8]; 1.13 in test [9]; 1.21 in test [10]; 0.538 in [11]. For the same compound, the composite z-score in test [12] is 0.711; in [13], 1.02; in test [14], -0.0402; with Lefty1 it was -0.788; in [16], 0.704. Moreover, in test [1], the composite Z-score is 0.0144 (inactive). Also, the z-score in test [15] was 0.918; in [17], 2.37 (inactive).
As for `COc1ccc(C#Cc2ccc3c(c2)[C@]2(C(=O)N3)[C@H](c3ccccc3OCCO)N3[C@H](c4ccccc4)[C@H](c4ccccc4)OC(=O)[C@H]3[C@@H]2C(=O)Nc2nc3ccccc3s2)cc1`, the composite z-score in the test with Albumin (Bos taurus) stood at 0.187; in [2], 1.12; in [3] it was 0.0559; in [4] it was 0.327; in test [5], 0.646; in [6], 0.0878. Moreover, the composite z-score in the test on Sam68 (KHDRBS1) stood at 1.31; in test [7] it was 0.886; in [8], 0.931; in test [9], 1.5; in [10], 1.16; in test [11], 0.717. Also, the composite z-score in test [12] was determined as 0.767; in test [13] it was 1.25; in [14], 1.19; in the test on Lefty1, 1.33; in test [16], 0.828. Besides, in [1], the composite Z-score was 0.317 (inactive). Moreover, the z-score in [15] is -2.28; in [17] it was -1.36 (inactive).
Consider `COCCOC(=O)N1C(=O)[C@@]2(c3ccccc31)[C@H](c1ccccc1OCCO)N1[C@H](c3ccccc3)[C@H](c3ccccc3)OC(=O)[C@H]1[C@@H]2C(=O)N1CCN(c2ncccn2)CC1`, for which the composite z-score is 0.493 with Albumin (Bos taurus); -0.0345 in test [2]; -0.0756 in [3]; 0.521 in test [4]; 1.59 in [5]; 0.218 in test [6]. For the same compound, the composite z-score with Sam68 (KHDRBS1) came out at 1.29; in test [7], 0.0792; in [8] it was 1.11; in test [9] it was 1.22; in test [10], 1.15; in test [11], 0.1. For the same compound, the composite z-score in test [12] turned out to be 0.64; in [13] it was 0.755; in test [14], 0.385; with Lefty1, 0.962; in test [16], 1.1. Besides, the composite Z-score in test [1] is 1.6 (inactive). Further, the figures for the z-score in [15] and in [17] were -1.21 and -0.388 (inactive), respectively.
For `C=CCOC(=O)[C@H]1[C@@H]2C(=O)O[C@@H](c3ccccc3)[C@@H](c3ccccc3)N2[C@@H](c2ccc(OCCOC(=O)[C@H]3C[C@H]4C(=O)N[C@@H](CCCC[N+](C)(C)C)C(=O)N4[C@H]3c3ccc(O)cc3)cc2)[C@]12C(=O)Nc1ccc(I)cc12`, the composite z-score with Albumin (Bos taurus) was -0.763; in [2] it was 0.191; in [3], 0.0482; in [4] it was -0.141; in test [5] it was 0.502; in test [6], -0.432. The composite z-score amounted to 1.11 in the test with Sam68 (KHDRBS1); 1.11 in [7]; 0.401 in test [8]; 1.24 in [9]; 1.08 in test [10]; 0.38 in test [11]. Besides, the composite z-score was -0.154 in test [12]; 1.38 in test [13]; 1.14 in [14]; 1.27 with Lefty1; 0.0577 in test [16]. In addition, the composite Z-score in test [1] is 1.88 (inactive). For the same compound, the z-score in test [15] is 0.694; in test [17], -0.666 (inactive).
